# Assay results taken from PubChem BioAssay AID2427 (National Center for Advancing Translational Sciences (NCATS), 2010).
# Active and inactive are the calls of the source.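 Rule for the calls: active = melting temperature shift above 3 C; inconclusive = shift above 1 C but not above 3 C; inactive = the rest.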
# Molecular target: 15-hydroxyprostaglandin dehydrogenase [NAD(+)] (Homo sapiens) (UniProt P15428)
# Assay: Thermal Shift Assay for Inhibitors of HPGD (15-Hydroxyprostaglandin Dehydrogenase)
# Conditions: Recombinant HPGD thermal shift, SYPRO orange DSF, at 250 µM, stronger effect = higher value
# Method: Assay Overview: Human 15-Hydroxyprostaglandin dehydrogenase (HPGD) catalyzes the inactivation of prostaglandin E2, and plays a major role in cancer biology by antagonizing the oncogenic potential of cyclooxygenase type 2 (COX2). Studies to assess the stability of human 15-PGDH in presence of compounds was performed as described (Niesen et al., 2007) with variations. References 1. Myung SJ, Rerko RM, Yan M, Platzer P, Guda K, Dotson A, Lawrence E, Dannenberg AJ, Lovgren AK, Luo G, Pretlow TP, Newman RA, Willis J, Dawson D, Markowitz SD. 15-Hydroxyprostaglandin dehydrogenase is an in vivo suppressor of colon tumorigenesis. Proc Natl Acad Sci U S A. 2006 Aug 8;103(32):12098-102. 2. Yan M, Rerko RM, Platzer P, Dawson D, Willis J, Tong M, Lawrence E, Lutterbaugh J, Lu S, Willson JK, Luo G, Hensold J, Tai HH, Wilson K, Markowitz SD. 15-Hydroxyprostaglandin dehydrogenase, a COX-2 oncogene antagonist, is a TGF-beta-induced suppressor of human gastrointestinal cancers. Proc Natl Acad Sci U S A. 2004 Dec 14;101(50):17468-73. 3. […]
# HPGD was diluted to a final assay concentration of 1 uM in 100 mM Tris buffer, pH 8.0, containing 0.01% Tween-20 and 1:1000 SYPRO orange dye. […] Heat denaturation curves were recorded using a RT-PCR instrument (Mx3005p, Agilent) applying a temperature gradient of 2 degree C/min. […]
# Sequence of 15-hydroxyprostaglandin dehydrogenase [NAD(+)] (Homo sapiens) (P15428 whole entry, looked up): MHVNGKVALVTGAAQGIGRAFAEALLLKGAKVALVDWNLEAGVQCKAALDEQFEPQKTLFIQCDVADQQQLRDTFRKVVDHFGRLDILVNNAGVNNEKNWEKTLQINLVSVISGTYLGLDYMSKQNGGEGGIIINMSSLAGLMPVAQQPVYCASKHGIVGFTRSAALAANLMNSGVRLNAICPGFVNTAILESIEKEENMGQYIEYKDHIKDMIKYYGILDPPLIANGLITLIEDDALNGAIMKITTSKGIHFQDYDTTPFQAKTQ
structure (smiles),measurement,setting,value
O=P1(Nc2ccc(F)cc2)COc2ccccc2OC1,thermal shift (delta Tm),,0.5 C (inactive)
same,thermal shift (delta Tm),measured here: delta Tm with NADH cofactor,3.3 C
